In PubChem BioAssay (NCI) one finds growth data, which are given here for 11 molecules.

Test in all cases: NCI-60 one-dose screen, 48 h (100 = growth as untreated, 0 = no growth, -100 = all killed)
Conditions in all cases: 10 µM unless noted

Test [1] deals with NCI-H23 lung.
Test [2] relates to NCI-H226 lung.
For test [3], the system named is NCI-H322M lung.
Test [4] relates to HOP-62 NSCLC.
The test system of test [5] is NCI-H460 lung.
Test [6] relates to HOP-92 NSCLC.
For test [7], the system named is NCI-H522 lung.
Test [8] concerns A549/ATCC NSCLC.
The test system of test [9] is 786-0 renal.
Test [10] concerns COLO 205 colon.

The panel holds about 83,000 compounds, 20% with a hit somewhere; the sample as a whole holds those more often.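 Compound tested at a single concentration for 48 hours in 96-well plates; a percent growth value below 10 was scored as active.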 Unmarked numbers belong to inactive results. The source made the active and inactive calls.

For `COc1ccc2[nH]c(=O)c(CSc3ccccc3Nc3nccc(-c4ccc5c(c4)OCO5)n3)cc2c1`, the growth in test [1] is 94.9%; in [2], 76.1%; in [3] it was 92.5%; in test [4] it was 94.1%; in [5], 83.5%; in test [6], 90.3%. In addition, the growth in test [7] was 66.1%; in test [8], 76.3%; in test [9], 90.1%; in test [10], 101%.

Turning to `c1n[nH]cc1-c1nc2ccc3cn[nH]c3c2c2c1CCCC2`, the growth was 90.2% in test [1]; 46.4% in test [2]; 86.8% in [3]; 79.9% in test [4]; 101% in [5]; 85.2% in test [6]. Besides, the growth in test [7] was 70.7%; in test [8], 95.1%; in [9], 110%; in test [10], 102%.

As to `COc1cc2cc(C(=O)N3C[C@@H](CCl)c4c3cc(OC(=O)N(CCC(=O)N3CCN(C)CC3)[C@H]3CCSSC3)c3ccccc43)[nH]c2c(OC)c1OC`, the growth in test [1] is -87% (active); in test [2], -15.3% (active); in [3] it was -23% (active); in test [4], -17.8% (active); in test [5], -72.6% (active); in test [6], -7.53% (active). Also, the growth in test [7] is -80.5% (active); in test [8], -37.3% (active); in test [9], -79.8% (active); in test [10], -65.7% (active).

On to `COc1cc(NC(=O)CSc2nnc(-c3ccc(-c4nc5ccc(Cl)cc5[nH]4)cc3)o2)cc(OC)c1OC`, for which the growth is 52.2% in test [1]; 57.3% in test [2]; 95.2% in [3]; 65.9% in test [4]; 29% in test [5]; 91.5% in test [6]. Also, the growth was 35% in test [7], 70.5% in test [8], 56.7% in [9] and 74.2% in test [10].

With `COC(=O)c1cc(C(=O)C(Br)Br)n2c1ccc1c3ccccc3ccc12`, the growth in test [1] is 69%; in test [2], 64.2%; in test [3], 89.4%; in [4], 56.7%; in test [5] it was 18.4%; in [6], 54.3%. Besides, the growth in test [7] is 60.2%; in [8], 40.8%; in [9], 64.6%; in test [10], 55.3%.

Consider `CN(C)c1nc(NCCNS(=O)(=O)c2ccc(C(=O)/C=C/c3ccc(Cl)cc3)cc2)nc(N2CCOCC2)n1`, for which the growth in test [1] was 9.4% (active); in test [2], 74.9%; in [3] it was 81.2%; in test [4], 74.8%; in [5] it was 50.7%; in test [6], 67.9%. Further, the growth was 25% in [7], 12% in test [8], -41.6% (active) in test [9] and 21.1% in test [10].

Regarding `Cc1ccc(S(=O)(=O)N(CCn2ccnc2[N+](=O)[O-])CCn2ccnc2[N+](=O)[O-])cc1`, the growth in test [1] is 104%; in [2] it was 100%; in test [3], 107%; in test [4] it was 108%; in test [5] it was 109%; in test [6], 106%. Moreover, the growth in test [7] is 91.5%; in test [8], 102%; in test [9], 101%; in test [10], 111%.

For the molecule `C/C(=N\Nc1ccc(S(N)(=O)=O)cc1)c1cnn(-c2cc(=O)[nH]c3ccc(Br)cc23)c1C`, the growth in test [1] was 69.9%; in test [2] it was 62.3%; in test [3], 77.7%; in [4], 63.4%; in [5], 77.9%; in test [6] it was -2.47% (active). For the same molecule, the growth was 5.07% (active) in test [7], 100% in test [8], 85.9% in test [9] and 85.5% in [10].

`O=C(c1ccc(Cl)cc1)C1[C@H](c2ccccc2Cl)[C@@H](c2ccccc2)NC12C(=O)Nc1ccccc12` (stereo not given in full): the growth is -50.2% (active) in [1]; -67.5% (active) in test [2]; 12.5% in test [3]; -40.9% (active) in [4]; -57.2% (active) in test [5]; -48% (active) in test [6]. Further, the growth in [7] is -30.9% (active); in test [8] it was 3.68% (active); in test [9], -58.4% (active); in test [10], -87.8% (active).

In the case of `O=C(CSc1nnc(-c2ccc(-c3nc4ccccc4[nH]3)cc2)o1)Nc1ccc(Br)cc1`, the growth was 1.35% (active) in test [1]; 74.4% in test [2]; 36.8% in test [3]; 3.07% (active) in [4]; -55.2% (active) in [5]; 9.82% (active) in test [6]. The growth in test [7] was 12.8%; in [8] it was 0.989% (active); in [9], -40.9% (active); in [10], 51.7%.

As for `Clc1ccc(CNc2nc(SCCN3CCOCC3)nc3c2cnn3CC(Cl)c2ccc(Br)cc2)cc1` (stereo not given), the growth was 49.4% in test [1]; 62.6% in test [2]; 83.8% in test [3]; 58.6% in [4]; 25.1% in test [5]; 48% in test [6]. Further, the growth is 48.5% in [7], 23.4% in [8], 39.6% in test [9] and 5.78% (active) in test [10].
